VCAM1 pot – potentiators of TNFa-induced VCAM1 expression, primary screen, imaging, HUVEC, TNFa stimulus, immunofluorescence | activation, % at 2 µM | HUVEC TNFa-stimulated VCAM-1 immunofluorescence, high-content imaging; scaled per plate to unstimulated/TNFa-only wells | 93,000 compounds, 0.19% hits;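 active = activation above the screen mean plus 3 SD, with well images confirming the hit on visual review, cut at about 28% in these data, passing the limit was not always enough; inconclusive = activation above that limit but images do not confirm it; inactive = activation not above that limit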;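 also: signal is the number of cytoplasmic VCAM-1 stained grains per positive cell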
VCAM1 pot confirm – potentiators of TNFa-induced VCAM1 expression, confirmation, imaging, HUVEC, triplicate retest; shares compounds with VCAM1 pot; HUVEC TNFa-stimulated VCAM-1 immunofluorescence imaging; activation, % at 2 µM; 230 tested, under 10 active; AID 1034, 2008;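 active = activation above 30% in triplicate retests at 2 µM, then confirmed by visual review of the well images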;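 also: scaled per plate between unstimulated and TNFa-stimulated DMSO control wells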
* = called active by the depositor. This excerpt belongs to a sample that is enriched for hits.

What do the screens show for `COC(=O)c1ccc(C)c(NS(=O)(=O)c2ccc(OC)cc2)c1`?
VCAM1 pot: 31.6*; VCAM1 pot confirm: -59.2

What do the screens show for `N/C(=N\OC(=O)c1ccc(Br)cc1)c1ccccc1`?
VCAM1 pot: 57.8*; VCAM1 pot confirm: -14.7

What do the screens show for `COc1ccc(CSc2nc3ccccc3[nH]2)cc1`?
VCAM1 pot: -35.3

What do the screens show for `CCCCn1c(SCC(=O)c2ccc3c(c2)OCCO3)nnc1-c1ccco1`?
VCAM1 pot: -1.5

What do the screens show for `COc1ccc(NS(=O)(=O)c2ccc(C)c(C(=O)O)c2)cc1`?
VCAM1 pot: -7.4

Results for O=C(CCN1CCc2ccccc21)c1ccc2c(c1)OCCO2 ?
VCAM1 pot: 67.4*; VCAM1 pot confirm: 0.0

Results for Cc1cc(C)c2c(n1)sc1c(N3CCOCC3)ncnc12 ?
VCAM1 pot: -60.8

What do the screens show for `NC(=O)c1ccccc1OCCOCCOCCOc1ccccc1C(N)=O`?
VCAM1 pot: 18.4

What do the screens show for `CC(C)C(=O)Nc1ccc(C(=O)NNC(=O)NC2CCCCC2)cc1`?
VCAM1 pot: -36.1

What do the screens show for `O=C(Nc1ccc2nsnc2c1)NC1CCCCC1`?
VCAM1 pot: 56.9*; VCAM1 pot confirm: -5.8

What do the screens show for `OC(CN1C2=NCCN2c2ccccc21)c1ccc2c(c1)OCO2` (configuration not stated)?
VCAM1 pot: -6.2

What do the screens show for `CC(C)Cn1cc(C(=O)NCCCOC(C)C)c2c3ccccc3n(C)c2c1=O`?
VCAM1 pot: -8.6

Results for C=CCNC(=O)CSc1ccc(Cl)cc1 ?
VCAM1 pot: -16.0

How did CCN(CC)S(=O)(=O)c1cc([N+](=O)[O-])ccc1NNC(=O)Nc1ccc(Cl)c(Cl)c1 do in these assays?
VCAM1 pot: -23.1

What do the screens show for `CC(C)N(CCc1ccncc1)C(=O)Nc1ccc(Cl)c(Cl)c1`?
VCAM1 pot: 38.5*; VCAM1 pot confirm: -2.8

What do the screens show for `CCOc1ccccc1N(CC(=O)N1CCCCCC1)S(C)(=O)=O`?
VCAM1 pot: 2.3

How did CCc1ccc(N/C(SCc2ccccc2C)=C(/C#N)C(=O)NCc2ccco2)cc1 do in these assays?
VCAM1 pot: -4.2

How did O=C(CSCCO)Nc1cc(C(F)(F)F)ccc1Cl do in these assays?
VCAM1 pot: 5.8

What do the screens show for `CCOC(=O)CN1C(=O)C(=O)c2cccc(C)c21`?
VCAM1 pot: -9.9

How did COCCNC(=O)CC(c1ccccc1)c1ccccc1 do in these assays?
VCAM1 pot: 10.7

What do the screens show for `CCC(C)[C@@H](NC(=O)OC(C)(C)C)c1nnc(S(=O)(=O)Cc2cccc(C)c2)o1` (some centres not stated)?
VCAM1 pot: -42.5

What do the screens show for `COC1(OC)C(/C=C/c2ccc(C)cc2)C(C#N)(C#N)C1(OC)OC` (configuration not stated)?
VCAM1 pot: -5.0

Results for CCOc1ccc2ccccc2c1/C=N/n1cncn1 ?
VCAM1 pot: -88.5

What do the screens show for `C=CCNC(=O)CCCOc1ccc(C)cc1`?
VCAM1 pot: 0.9

What do the screens show for `Cc1oc(-c2ccccc2F)nc1CN1CCC(C(=O)NC2CC2)CC1`?
VCAM1 pot: 8.0

Results for CC(=O)Nc1ccccc1OCc1nnc(-c2cccs2)o1 ?
VCAM1 pot: -3.4

What do the screens show for `COC(=O)COc1ccc(S(=O)(=O)Nc2ccc(NC(C)=O)cc2)cc1C`?
VCAM1 pot: 26.0

What do the screens show for `CS(=O)(=O)N(CC(=O)N1CCN(c2ccccc2F)CC1)c1cc(C(F)(F)F)ccc1Cl`?
VCAM1 pot: -3.4

How did CCOC(=O)C1=C(C)NC(C)=C(C(=O)OCC)C1C(=O)OC1CCOC1=O (configuration not stated) do in these assays?
VCAM1 pot: -6.8

Results for Clc1ccc(CSc2cc3c(nn2)-c2ccccc2CC3)cc1 ?
VCAM1 pot: -9.5

What do the screens show for `O=C(NCc1ccco1)c1ccccc1F`?
VCAM1 pot: 1.3

Results for CSc1cc(C)n(-c2ccccc2)c(=S)c1C(C)=O ?
VCAM1 pot: 71.6*; VCAM1 pot confirm: -16.1

What do the screens show for `O=C(CCCn1c(=O)c2ccccc2n(CC(=O)NCc2ccco2)c1=O)NCc1ccco1`?
VCAM1 pot: inconclusive; VCAM1 pot confirm: -21.0

Results for CCOC(=O)N1CCC(NC(=O)c2cc(S(=O)(=O)N3CCCC3)cn2C)CC1 ?
VCAM1 pot: 42.7*; VCAM1 pot confirm: -4.8

Results for CCOC(=O)C1=NN(c2ccc(Cl)cc2)C(c2ccccc2)CC1=O (configuration not stated) ?
VCAM1 pot: -25.6

How did CC1=CC(C)(C)N2C(=O)C3(C(C#N)=C(N)Oc4cc(C)oc(=O)c43)c3cccc1c32 (configuration not stated) do in these assays?
VCAM1 pot: 14.0

Results for Cc1ccc(S(=O)(=O)N2CCCC(C(=O)NCCc3ccc4c(c3)OCO4)C2)cc1 (configuration not stated) ?
VCAM1 pot: -1.2

Results for C=CCNc1sc(C(=O)c2ccccc2)c(N)c1C#N ?
VCAM1 pot: -4.9

What do the screens show for `CCOC(=O)c1cc2nc(Nc3ccc(OC)cc3)sc2s1`?
VCAM1 pot: 28.6

What do the screens show for `CCOc1cc2[nH]c(=S)n(CCCC(=O)NCc3ccco3)c(=O)c2cc1OCC`?
VCAM1 pot: -1.9

What do the screens show for `CCOC(=O)N1CCC(NC(=O)c2ccc(OC)c(CN3CC(=O)N4CCCC4C3=O)c2)CC1` (configuration not stated)?
VCAM1 pot: -22.5

Results for COc1cccc(-c2nc(=S)c3c(n2CCCO)CCCC3)c1 ?
VCAM1 pot: 18.1

What do the screens show for `Cc1ccc(C)n1NC(=O)c1cccc(Cl)c1`?
VCAM1 pot: -0.2

Results for NC(=O)c1nn(-c2ccccc2)c(=O)cc1O ?
VCAM1 pot: -19.0

What do the screens show for `c1ccc2cc(OCc3nc4ccccc4[nH]3)ccc2c1`?
VCAM1 pot: 65.5*; VCAM1 pot confirm: -4.5

What do the screens show for `CCOC(=O)N1CCN(C(=O)c2cc(S(=O)(=O)N3CCCC3)cn2C)CC1`?
VCAM1 pot: 4.1

How did O=C1CN=C(Nc2cccc(C(F)(F)F)c2)N1C1CCCC1 do in these assays?
VCAM1 pot: 6.9

What do the screens show for `CCn1c(=O)cc(OCC(=O)NCc2ccco2)c2ccccc21`?
VCAM1 pot: -72.3

Results for NC(=O)C1(N2CCCCC2)CCN(S(=O)(=O)c2cc(Cl)ccc2Cl)CC1 ?
VCAM1 pot: 5.9

How did COc1ccccc1N(CC(=O)NCCSc1ccccc1)S(C)(=O)=O do in these assays?
VCAM1 pot: inconclusive; VCAM1 pot confirm: -1.4

How did NC(=O)c1ccccc1N=Cc1ccccn1 do in these assays?
VCAM1 pot: 39.5*; VCAM1 pot confirm: -12.7

Results for CCCC(C)C(=O)Nc1ccncc1 (configuration not stated) ?
VCAM1 pot: 32.0

What do the screens show for `Cc1nc2ccc(F)cc2cc1C(=O)NCC1CCCO1` (configuration not stated)?
VCAM1 pot: -11.9

Results for CC(=O)c1c(C(C)=O)c(C)n(-c2nc(-c3ccccc3)c(C)s2)c1C ?
VCAM1 pot: -12.0

Results for COCCSc1ccccc1C(=O)NCC1CCCO1 (configuration not stated) ?
VCAM1 pot: inconclusive; VCAM1 pot confirm: -16.9

Assay outcomes: PubChem, Columbia University Molecular Screening Center
